Inconclusive results are not listed. The source made the active and inactive calls. Calls follow the shape of the dose curve; as a rule, active = well fitted curve in the direction sought with a large enough effect; inconclusive = small, poorly fitted or top-dose-only effect, or another doubt; inactive = no such curve, though single readings can be large; an effect the other way counts as inactive or inconclusive.
Experiments:
[1] = Quantitative High-Throughput drug screen in 47 multiple myeloma cell lines against the NCATS MIPE library collection: KMS20_JCRB cell viability assay (AID 1918973); also: nearly all actives have a fitted effect of over 45% in size
In short: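 Relative luminescence from CellTiter-Glo served as the viability signal, referenced to DMSO-treated (100%) and cell-free medium (0%) controls. Treatment lasted 48 hours at 37C with 500 cells per well.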

[2] = Quantitative High-Throughput drug screen in 47 multiple myeloma cell lines against the NCATS MIPE library collection: KMS26_JCRB cell viability assay (AID 1918975); also: nearly all actives have a fitted effect of over 45% in size
In short: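 qHTS of the MIPE 4.0 collection: 500 myeloma cells/well, 48 h drug exposure at 37C in 5% CO2, then CellTiter-Glo for 5 min at room temperature before luminescence reading.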

[3] = Quantitative High-Throughput drug screen in 47 multiple myeloma cell lines against the NCATS MIPE library collection: MMM1_PLB cell viability assay (AID 1918976); also: nearly all actives have a fitted effect of over 35% in size
In short: (§1)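 MIPE 4.0 approved/investigational drugs; 500 cells/well; 48 h 37 °C humidified 5% CO2; CTG luminescence readout; DMSO = 100%, media = 0% viability.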

[4] = Quantitative High-Throughput drug screen in 47 multiple myeloma cell lines against the NCATS MIPE library collection: MOLP8_DSMZ cell viability assay (AID 1918977); also: nearly all actives have a fitted effect of over 45% in size
In short: as §1

[5] = Quantitative High-Throughput drug screen in 47 multiple myeloma cell lines against the NCATS MIPE library collection: NCIH929_DSMZ cell viability assay (AID 1918978); also: nearly all actives have a fitted effect of over 35% in size
In short: as §1

[6] = Quantitative High-Throughput drug screen in 47 multiple myeloma cell lines against the NCATS MIPE library collection: OCIMY1_PLB cell viability assay (AID 1918979); also: nearly all actives have a fitted effect of over 35% in size; as to viability: series mostly up to about 46 µM
In short: as §1

[7] = Quantitative High-Throughput drug screen in 47 multiple myeloma cell lines against the NCATS MIPE library collection: MM1S_ATCC cell viability assay (AID 1918980); also: nearly all actives have a fitted effect of over 45% in size
In short: as §1

[8] = Quantitative High-Throughput drug screen in 47 multiple myeloma cell lines against the NCATS MIPE library collection: MM1R_ATCC cell viability assay (AID 1918981); also: nearly all actives have a fitted effect of over 35% in size
In short: as §1

[9] = Quantitative High-Throughput drug screen in 47 multiple myeloma cell lines against the NCATS MIPE library collection: KMS28PE_JCRB cell viability assay (AID 1918983); also: nearly all actives have a fitted effect of over 35% in size
In short: as §1

[10] = Quantitative High-Throughput drug screen in 47 multiple myeloma cell lines against the NCATS MIPE library collection: L363_DSMZ cell viability assay (AID 1918984); also: nearly all actives have a fitted effect of over 40% in size
In short: as §1

[11] = Quantitative High-Throughput drug screen in 47 multiple myeloma cell lines against the NCATS MIPE library collection: KMS34_JCRB cell viability assay (AID 1918985); also: nearly all actives have a fitted effect of over 40% in size
In short: as §1

[12] = Quantitative High-Throughput drug screen in 47 multiple myeloma cell lines against the NCATS MIPE library collection: OCIMY7_PLB cell viability assay (AID 1918987); also: nearly all actives have a fitted effect of over 65% in size
In short: as §1

[13] = Quantitative High-Throughput drug screen in 47 multiple myeloma cell lines against the NCATS MIPE library collection: OCIMY5_PLB cell viability assay (AID 1918988); also: nearly all actives have a fitted effect of over 65% in size
In short: as §1

[14] = Quantitative High-Throughput drug screen in 47 multiple myeloma cell lines against the NCATS MIPE library collection: OPM1_PLB cell viability assay (AID 1918989); also: nearly all actives have a fitted effect of over 40% in size
In short: as §1

[15] = Quantitative High-Throughput drug screen in 47 multiple myeloma cell lines against the NCATS MIPE library collection: U266_ATCC cell viability assay (AID 1919864); also: nearly all actives have a fitted effect of over 35% in size
In short: as §1

[16] = Quantitative High-Throughput drug screen in 47 multiple myeloma cell lines against the NCATS MIPE library collection: XG6_PLB cell viability assay (AID 1919865); also: nearly all actives have a fitted effect of over 40% in size
In short: as §1

[17] = Quantitative High-Throughput drug screen in 47 multiple myeloma cell lines against the NCATS MIPE library collection: XG1_PLB cell viability assay (AID 1919866); also: nearly all actives have a fitted effect of over 35% in size
In short: as §1

[18] = Quantitative High-Throughput drug screen in 47 multiple myeloma cell lines against the NCATS MIPE library collection: LP1_DSMZ cell viability assay (AID 1918982); also: nearly all actives have a fitted effect of over 35% in size
In short: as §1

[19] = Quantitative High-Throughput drug screen in 47 multiple myeloma cell lines against the NCATS MIPE library collection: SKMM1_PLB cell viability assay (AID 1919863); conditions: SKMM1 myeloma viability, CellTiter-Glo ATP, 48 h; viability: hits give low values; also: nearly all actives have a fitted effect of over 35% in size
In short: as §1
Potency is read from the fitted curve at half-maximal effect.

Row | Structure (SMILES) | Potency [1] | Potency [2] | Potency [3] | Potency [4] | Potency [5] | Potency [6] | Potency [7] | Potency [8] | Potency [9] | Potency [10] | Potency [11] | Potency [12] | Potency [13] | Potency [14] | Potency [15] | Potency [16] | Potency [17] | Potency [18] | Potency [19]
1 | c1nc2nc(Nc3ccc(N4CCOCC4)cc3)nc(NC3CCCCC3)c2[nH]1 | 4.69 µM (active) | 16.6 µM (active) | 10.5 µM (active) | 8.33 µM (active) | 3.72 µM (active) | 16.6 µM (active) | 5.9 µM (active) | 14.8 µM (active) | 16.6 µM (active) | 5.26 µM (active) | 5.26 µM (active) | 3.32 µM (active) | 18.7 µM (active) | 4.69 µM (active) | 16.6 µM (active) | 2.09 µM (active) | 1.48 µM (active) |  | 
2 | c1cc(-c2cnn3cc(-c4ccc(OCCN5CCCCC5)cc4)cnc23)ccn1 | 2.35 µM (active) | 16.6 µM (active) | 16.6 µM (active) | 10.5 µM (active) | 2.35 µM (active) | 26.4 µM (active) | 16.6 µM (active) | 18.7 µM (active) |  | inactive | 13.2 µM (active) | 2.09 µM (active) | 4.69 µM (active) | 4.18 µM (active) | 13.2 µM (active) | 4.18 µM (active) | 5.9 µM (active) | 13.2 µM (active) | 20.9 µM (active)
3 | CC(NCc1ccc2c(c1)nc(NC(=O)c1ccc(-c3cn[nH]c3)s1)n2CC(C)(C)O)C(C)(C)C (stereo not given) | 0.235 µM (active) | 0.743 µM (active) | 0.118 µM (active) | 0.209 µM (active) | 0.235 µM (active) | 1.05 µM (active) |  | 0.469 µM (active) | 0.469 µM (active) | 0.105 µM (active) | 0.372 µM (active) | 0.148 µM (active) | 0.235 µM (active) | 0.264 µM (active) | 0.332 µM (active) | 0.235 µM (active) | 0.372 µM (active) | 0.469 µM (active) | 0.743 µM (active)
4 | CCCCCN(CCC12CC3CC(CC(C3)C1)C2)C(=O)NCCCc1ccncc1 | 18.7 µM (active) | 20.9 µM (active) | 20.9 µM (active) | 20.9 µM (active) | 18.7 µM (active) | inactive | 18.7 µM (active) | 23.5 µM (active) | 20.9 µM (active) |  |  | 16.6 µM (active) | 14.8 µM (active) |  | 14.8 µM (active) |  |  |  | 23.5 µM (active)
5 | CC(=O)Nc1sc2c(c1-c1nc3ccccc3s1)CNC2 | 16.6 µM (active) | 16.6 µM (active) | 14.8 µM (active) | 5.9 µM (active) | 16.6 µM (active) |  | 14.8 µM (active) | 18.7 µM (active) | 20.9 µM (active) |  | 6.62 µM (active) |  | 16.6 µM (active) | 18.7 µM (active) | 16.6 µM (active) | 9.35 µM (active) | 14.8 µM (active) | 18.7 µM (active) | 16.6 µM (active)
6 | CC1=C(CO)C(=O)O[C@@H]([C@@H](C)[C@H]2CC[C@H]3[C@@H]4C[C@H]5O[C@]56[C@@H](O)C=CC(=O)[C@]6(C)[C@@H]4CC[C@]23C)C1 | 0.148 µM (active) | 0.235 µM (active) | 0.833 µM (active) | 0.132 µM (active) | 0.166 µM (active) | 0.118 µM (active) |  | 0.132 µM (active) | 0.264 µM (active) |  | 0.118 µM (active) | 0.105 µM (active) | 0.132 µM (active) | 0.132 µM (active) | 0.264 µM (active) | 0.469 µM (active) | 0.209 µM (active) | 0.187 µM (active) | 0.296 µM (active)
7 | Fc1cc(-c2cccc3ncc(-c4cnn(C5CCNCC5)c4)nc23)cc(F)c1CN1CCOCC1 | 5.26 µM (active) | 26.4 µM (active) | 23.5 µM (active) | 18.7 µM (active) | 8.33 µM (active) |  |  | 20.9 µM (active) |  | 6.62 µM (active) | 14.8 µM (active) | 6.62 µM (active) | 16.6 µM (active) | 8.33 µM (active) | 20.9 µM (active) | 7.43 µM (active) | 7.43 µM (active) |  | 23.5 µM (active)
8 | CCCCc1nc2cc(C=CC(=O)NO)ccc2n1CCN(CC)CC | 0.209 µM (active) | 0.526 µM (active) | 0.418 µM (active) | 0.132 µM (active) | 0.935 µM (active) | 1.66 µM (active) |  |  | 0.526 µM (active) |  | 0.372 µM (active) | 0.935 µM (active) | 0.0418 µM (active) | 0.148 µM (active) | 0.935 µM (active) | 4.69 µM (active) | 1.48 µM (active) | 0.0743 µM (active) | 0.59 µM (active)
